NALP1 inh = NALP1 inhibition; S. cerevisiae NALP1/ASC/caspase-1 growth, X-gal OD620, 72 h; inhibition, % at 10 µM; 280,000 tested, 0.61% active; AID 2071; in the data active means inhibition mostly above about 24%, no sharp cut-off; inactive means mostly below about 32%
NALP3 yeast inh = inhibitors of NALP3 inflammasome in yeast; AID 2825; inhibition, % at 10 µM; Yeast reconstituted NLRP3/ASC/caspase-1, beta-gal luminescence, 24 h; 330,000 tested, 0.39% active;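 active means inhibition of 50% or more; inactive means inhibition below 50%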;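 further: plate controls were induced DMSO wells for no effect and uninduced yeast grown without galactose for full effect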
tim10-1 inh = growth inhibitors of tim10-1 mutant yeast | S. cerevisiae tim10-1 ts strain growth, BacTiter-Glo, 24 h | inhibition, % at 20 µM | 330,000 tested, 2.2% active | AID 463190;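 active means inhibition of at least 40%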;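 further: mutant grown at 25 °C; 0% = DMSO wells with yeast and 100% = wells holding no yeast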
tim23-1 inh = inhibits growth of tim23-1 mutant yeast | 330,000 tested, 1.3% active | S. cerevisiae tim23-1 growth, BacTiter-Glo luminescence, 24 h | inhibition, % at 20 µM | AID 463212;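 active means growth inhibition of the mutant yeast at or above 50%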;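 further: temperature-sensitive mutant grown at 25 °C; plate controls were DMSO-treated mutant yeast for no effect and medium wells lacking yeast for full effect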
TIM10 inh = inhibits growth of TIM10 yeast strain | inhibition, % at 10 µM | 330,000 tested, 1.4% active | S. cerevisiae TIM10 strain growth, BacTiter-Glo luminescence, 24 h;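 active means inhibition of 40% or more at the single tested concentration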;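 further: wild-type TIM10 isogenic control strain grown at permissive 25 °C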
tim10-1 confirm = tim10-1 yeast growth inhibition, confirmed | S. cerevisiae tim10-1 ts strain growth, BacTiter-Glo, 24 h | inhibition, % at 20 µM | 7,400 tested, 56% active | shares compounds with tim10-1 inh | AID 463213;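 active means inhibition of yeast growth at or above a set limit in either of two repeat tests at 20 µM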;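 further: tim10-1 mutant grown at permissive 25 °C to find synthetic lethal compounds; 0% = DMSO yeast wells and 100% = medium wells without yeast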
* hit, by the source's call; . = no result given. An excerpt weighted towards active compounds, which were near 4% of everything screened.

SMILES	NALP1 inh	NALP3 yeast inh	tim10-1 inh	tim23-1 inh	TIM10 inh	tim10-1 confirm
Cc1ccccc1C(=O)/C=C1/c2ccccc2CC(C)(C)N1C	-9	10	42*	45	32	21
CCCCC(=O)NC(c1ccc(N(CC)CC)cc1)c1ccc2cccnc2c1O (centres undefined)	6	14	-5	44	-71	.
O=C(O)c1ccc(-c2ccccn2)s1	-4	4	2	8	-2	.
N#C/C(=N\Nc1ccc(F)cc1)C(=O)C1CC1	.	4	22	17	-4	.
CSc1nnc(-c2ccc(S(=O)(=O)N3CCCCC3)cc2)o1	0	41	17	27	-13	.
O=C(CNc1cccc(S(=O)(=O)N2CCCC2)c1)Nc1cccc(C(F)(F)F)c1	.	-14	13	18	10	.
CCc1nc(C)cn1S(=O)(=O)c1cc(Br)c(C)cc1OC	.	20	44*	30	25	17
Cc1ccc2sc(N(CCN(C)C)C(=O)c3ccc(S(=O)(=O)N4CC(C)OC(C)C4)cc3)nc2c1C (centres undefined)	-2	11	40*	26	29	24
Cc1cc(C(=O)OCC(=O)Nc2ccccc2C(F)(F)F)on1	.	7	7	10	-9	.
CCC(C)(C)c1ccc(Oc2cccc(C(=O)O)c2)cc1	10	15	97*	22	-2	21
O=C1CC(c2cccc(O)c2)Oc2ccccc21 (centres undefined)	.	7	13	22	17	.
CC(C)c1nnc(NC(=O)CCS(=O)(=O)Cc2ccccc2)s1	6	-1	-26	-6	10	.
CSc1ccc(/C=C/C(=O)c2ccc(NC(=O)C(C)C)cc2)cc1	4	10	42*	39	32	40*
O=C(CSc1nnc(-c2ccccc2)c2ccccc12)NCCN1C(=O)CSC1=O	.	7	10	19	14	.
COc1ccc(Nc2nc(S(=O)(=O)c3ccc(C)cc3)c(Cl)s2)cc1	35	46	42*	30	17	30
C/C(=N\Nc1ccc(F)cc1F)c1ccccc1O	3	-1	29	19	0	.
Cc1nn(CCCC(=O)Nc2cc(Oc3ccc(F)cc3)cc([N+](=O)[O-])c2)c(C)c1[N+](=O)[O-]	26	11	41*	32	16	22
O=C1CC(SCc2nc3ccccc3[nH]2)C(=O)N1c1ccc(F)c(Cl)c1 (centres undefined)	-1	-3	54*	21	35	42*
Cc1nc2cc(C(=O)N3c4ccccc4CC3C)ccc2s1 (centres undefined)	0	-5	43*	31	8	9
OCCN1CCN(CC/C=C2/c3ccccc3Sc3ccc(Cl)cc32)CC1	.	26	44*	12	32	26
CN(C(=O)COC(=O)CCc1c[nH]c2ccccc12)c1ccccc1	.	15	43*	41	19	26
Cc1onc(-c2c(F)cccc2Cl)c1C(O)c1ccc(F)cc1 (centres undefined)	-16	35	-25	15	-25	.
Cc1ccc(-c2cc(-c3ccccc3)no2)c(O)c1	27	.	.	.	.	.
O=C(COc1ccccc1[N+](=O)[O-])N/N=C/C=C/c1ccco1	3	17	25	30	8	.
CCn1c(C)c(C(C)=O)c(N2CCN(c3cccc(Cl)c3)CC2)nc1=S	1	21	44*	13	9	16
SMILES	NALP1 inh	NALP3 yeast inh	tim10-1 inh	tim23-1 inh	TIM10 inh	tim10-1 confirm
CCOc1ccc(NCC(=O)Nc2ccc(Cl)cc2C)cc1	-3	17	45*	34	17	20
O=[N+]([O-])c1cc(CN2CCN(c3cccc(C(F)(F)F)c3)CC2)c2cccnc2c1O	6	5	48*	42	20	9
S=c1[nH]nc(Nc2ccc(Cl)cc2)s1	-10	18	40*	22	29	34*
c1csc(-c2nc3ccccn3c2NC2CCCCC2)c1	-1	21	48*	27	31	33*
O=C(Cn1ncc(Cl)c(Cl)c1=O)Nc1ccc2c(c1)OCO2	.	20	-21	-9	-5	.
COc1ccc(/C=N/c2c(-c3ccc(OC)cc3)nc3n2CCS3)cc1	2	29	40*	45	6	0
NC(=O)CSc1nnc(-c2ccccn2)n1Cc1ccco1	25	9	9	0	5	.
Cc1cc(C(=O)NNC(=O)C(C)(C)Oc2ccc(Cl)cc2)c(C)o1	.	-5	6	17	2	.
CN(c1ccccc1)S(=O)(=O)c1ccc(NC(=O)c2ccco2)cc1	5	13	33	44	28	.
COc1ccc(NCc2nc3ccccc3n2C)cc1	2	10	-12	5	-8	.
CSc1ncc(C(=O)Nc2ccc(C(C)=O)cc2)c(-c2ccccc2)n1	2	6	11	4	-5	.
CN(C)S(=O)(=O)c1cc(NC(=O)C2=COCCO2)ccc1Cl	.	10	18	29	7	.
CCOC(=O)CCc1c(C)n(CC)c2cc(-c3ccccc3OC)nn2c1=O	3	-11	42*	21	32	25
Cc1cc(N2CCCCC2)nc2ccc(NC(=O)c3ccc(Br)o3)cc12	12	26	-12	15	-14	.
CC[C@@H]1C=C(C(=O)O)[C@H](c2ccc(Br)cc2)N1S(=O)(=O)c1ccc(C)cc1	.	-1	23	27	14	.
COc1ccc(-c2noc(CCC(=O)N3CCN(c4ccccc4Br)CC3)n2)cc1	.	.	24	35	22	.
COc1ccc(NS(=O)(=O)c2ccc(Br)cc2)cn1	4	27	18	26	3	.
CC(C)C(=O)Nc1ccc(-c2nc3ccccc3c(=O)o2)cc1	8	2	56*	37	38	41*
O=C(CCN1Cc2ccccc2C1)c1ccc2c(c1)OCCO2	8	3	32	29	-4	.
Oc1ccc(CN2CCN(c3ccccc3)CC2)c2cccnc12	3	-27	66*	18	-34	-37
COc1ccc(C)cc1NC(=O)C1CCCN(S(=O)(=O)c2cccc3cccnc23)C1 (centres undefined)	1	19	24	32	3	.
CC1CCC(NC(=O)c2cc3c(=O)n(C)c4ccccc4c3n2C)CC1 (centres undefined)	3	21	40*	27	21	29
Cc1ccc(-c2cc(C(=O)Nc3ccccc3C)c3ccccc3n2)o1	8	-8	49*	14	9	26
COc1ccccc1Nc1cc(C)nc(Nc2ccccc2OC)n1	.	-65	40*	42	34	24
COc1cc(NC(=O)CSc2nnnn2C2CCCC2)cc(OC)c1	2	1	97*	-3	4	-2
CCOc1ccc(N2C(=O)CC(Sc3ccccc3C(=O)O)C2=O)c([N+](=O)[O-])c1 (centres undefined)	0	5	33	25	32	.
CC(OC(=O)/C=C/c1ccc2ccccc2n1)C(=O)NCc1ccccc1 (centres undefined)	.	25	41*	32	36	22
